Data as given in PubChem BioAssay (Tox21).
Records with an inconclusive call do not appear. Activity calls are given as the source filed them. Unless noted, calls come from the whole dose curve; as a rule, active = well fitted curve in the direction sought with a large enough effect in the repeat runs; inconclusive = weak or mixed curves; inactive = no such curve, though single readings can be large; an effect the other way counts as inactive or inconclusive.

Experiments:
[1] = qHTS assay to identify small molecule antagonists of the estrogen receptor alpha (ER-alpha) signaling pathway using the BG1 cell line in the presence of 0.1 nM 17-beta-estradiol - cell viability counter screen (AID 1259241); note: nearly all actives have a fitted effect of over 40% in size
Summary of the method: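 CellTiter-Fluor read (30 min, 37C) on ER-alpha/ERE-luc VM7Luc4E2 cells; 22 hr compound treatment; agonist 0.1 nM E2 final; same-well multiplex.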

[2] = qHTS assay to identify small molecule antagonists of the androgen receptor (AR) signaling pathway using the MDA cell line in the presence of 0.5 nM R1881 - cell viability counter screen (AID 1259242); note: nearly all actives have a fitted effect of over 45% in size
Summary of the method: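 Live-cell protease fluorescence, CellTiter-Fluor, 30 min at 37C. Cells: MDA-kb2, 3,000/well, preincubated 5 hr. Compounds plus 0.5 nM R1881 final, 16 hr, 37C, 0% CO2.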

[3] = qHTS assay to identify small molecule HDAC inhibitors (AID 1259364);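 note: wild-type HCT-116 cells with endogenous class I/II HDAC activity; top concentration of the series differs between compounds; nearly all actives have a fitted effect of over 45% in size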
Summary of the method: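 HCT-116 (wild type), 1,500 cells/well, overnight; compound 2 hr 37C 5% CO2; HDAC-Glo I/II reagent 30 min RT; luminescence readout.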

[4] = qHTS assay to identify small molecule HDAC inhibitors - cell viability counter screen (AID 1259365); note: series mostly up to about 92 µM; nearly all actives have a fitted effect of over 50% in size
Summary of the method: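 To flag cytotoxic hits, 1,500 wild-type HCT-116 cells per well, plated the day before, receive test compounds for 2hr at 37 C before CellTiter-Glo reagent and a luminescence read.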

[5] = qHTS assay to identify small molecule agonists of the sonic hedgehog signaling (Shh) pathway - cell viability counter screen (AID 1259366); note: nearly all actives have a fitted effect of over 50% in size
Summary of the method: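 Fluorescence from CellTiter-Fluor reports live cells in this counter screen. NIH/3T3-derived Gli1-Luc reporter cells receive test compounds for 24hr at 37C; reagent goes in at 23hr.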

[6] = qHTS assay to identify small molecule antagonists of the sonic hedgehog signaling (Shh) pathway - cell viability counter screen (AID 1259367); note: nearly all actives have a fitted effect of over 55% in size
Summary of the method: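 Conditioned medium drove Shh signaling in 3T3 Gli1-Luc cells exposed to compounds at 37C and 5% CO2. Viability was determined from CellTiter-Fluor fluorescence, with reagent incubated 1 hr after 23 hr of treatment.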

[7] = qHTS assay to identify small molecule agonists of the sonic hedgehog signaling (Shh) pathway (AID 1259368; calls by dose curve;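 note: NIH/3T3-derived 3T3Gli1-Luc cells carrying a stable Gli1-driven firefly luciferase reporter; series mostly up to about 92 µM; nearly all actives have a fitted effect of over 15% in size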)
Summary of the method: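 Read-out: firefly luciferase luminescence from a Gli1 response element reporter stably integrated in NIH/3T3-derived 3T3Gli1-Luc cells, measured 30 min at room temperature after reagent addition. Compound exposure lasted 24 hr at 37 C, 5% CO2.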

[8] = qHTS assay to identify small molecule antagonists of the sonic hedgehog signaling (Shh) pathway (AID 1259369; calls by dose curve; note: nearly all actives have a fitted effect of over 45% in size; note: potency is the fitted concentration of half-maximal effect)
Summary of the method: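 Luminescence readout: firefly Luc under Gli1 response element in 3T3Gli1-Luc cells (NIH/3T3 clone). Antagonist mode, stimulation by conditioned medium; compound exposure 24hr at 37 C, 5% CO2.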

[9] = biological target: Estrogen receptor beta (Homo sapiens) (UniProt Q92731); test: qHTS assay to identify small molecule agonists of the estrogen receptor beta (ER-beta) signaling pathway (AID 1259377; active = well fitted activation curve with a large enough effect in the signal ratio in the repeat runs, not every such curve was filed as active; the % refers to the signal ratio)
Summary of the method: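 Screening used GripTite ER-beta-UAS-bla cells held in 2% charcoal-stripped FBS medium. After overnight (16 hr) compound incubation at 37C, beta-lactamase activity was detected with a FRET substrate by fluorescence.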

[10] = biological target: Estrogen receptor beta (Homo sapiens) (UniProt Q92731); test: qHTS assay to identify small molecule antagonists of the estrogen receptor beta (ER-beta) signaling pathway (AID 1259378; active = well fitted inhibition curve with a large enough effect in the signal ratio in the repeat runs, not every such curve was filed as active; the % refers to the signal ratio)
Summary of the method: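 ER-beta-UAS-bla HEK293T (GripTite) cells in 2% charcoal-stripped FBS medium were preincubated 6 hr at 37C, dosed with compound, then stimulated with 1 nM E2 (final) for 16 hr; beta-lactamase reporter read by B/G FRET fluorescence after 2 hr substrate loading.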

[11] = qHTS assay to identify small molecule agonists of the androgen receptor (AR) signaling pathway in the presence of an antagonist - cell viability counter screen (AID 1259379);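 note: MDA-kb2 human breast cancer cells carrying an MMTV luciferase reporter; series mostly up to about 92 µM; nearly all actives have a fitted effect of over 25% in size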
Summary of the method: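 Viability counter screen: CellTiter-Fluor fluorescence, measured in the same wells as the luciferase read-out. MDA-kb2 cells, 3,000/well, with nilutamide at 3.0uM final and compounds at 15 concentrations, 16 hr at 37C, 0% CO2.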

[12] = qHTS assay to identify small molecule agonists of the estrogen receptor beta (ER-beta) signaling pathway - cell viability counter screen (AID 1259380); note: nearly all actives have a fitted effect of over 30% in size
Summary of the method: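 Luminescence read-out (CellTiter-Glo, 30 min, room temp) taken in the same wells as the beta-lactamase reporter assay; ER-beta-UAS-bla HEK293T cells exposed to DMSO-dissolved compounds for 16 hr at 37C in 2% charcoal-stripped FBS medium.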

[13] = qHTS assay to identify small molecule antagonists of the estrogen receptor beta (ER-beta) signaling pathway - cell viability counter screen (AID 1259382); note: series mostly up to about 92 µM; nearly all actives have a fitted effect of over 55% in size
Summary of the method: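 Luminescent ATP read-out (CellTiter-Glo, 30 min, RT) taken in the same wells as the bla reporter assay. HEK293T ER-beta-UAS-bla cells in 2% charcoal-stripped FBS were exposed to compounds with 1nM E2 for 16 hr at 37C.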

[14] = biological target: Estrogen receptor (Homo sapiens) (UniProt P03372); test: qHTS assay to identify small molecule antagonists of the estrogen receptor alpha (ER-alpha) signaling pathway using the BG1 cell line in the presence of 0.1 nM 17-beta-estradiol (AID 1259244); note: nearly all actives have a fitted effect of over 50% in size
Summary of the method: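 Luminescence after ONE-Glo (30 min, room temperature) measured ERE-luciferase activity in VM7Luc4E2 cells treated 22 h with compound and 0.1 nM final 17beta-estradiol as stimulator.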

[15] = biological target: Estrogen receptor (Homo sapiens) (UniProt P03372); test: qHTS assay to identify small molecule agonists of the estrogen receptor alpha (ER-alpha) signaling pathway in the presence of an antagonist (AID 1259383; calls by dose curve; note: top concentration of the series differs between compounds; nearly all actives have a fitted effect of over 15% in size)
Summary of the method: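 Luciferase luminescence (ONE-Glo, 30min at room temperature) measured in VM7Luc4E2 cells after 22hr compound exposure at 15 concentrations, with 10.0nM ICI-182,780 final present; cells express endogenous ER-alpha and carry four EREs upstream of luciferase.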

[16] = qHTS assay to identify small molecule agonists or antagonists of the thyroid stimulating hormone receptor (TSHR) signaling pathway - wild type cell line counter screen (AID 1259384; calls by dose curve)
Summary of the method: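 Wild-type HEK293 cells were plated 18 h at 37 C/5% CO2, pin-dosed with compound plus Ro20-1724 medium, held 30 min at room temperature, then given cAMP-d2 and anti-cAMP-cryptate; fluorescence was read after 1 h. Fifteen concentrations, triplicate.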

[17] = biological target: Thyrotropin receptor (Homo sapiens) (UniProt P16473); test: qHTS assay to identify small molecule antagonists of the thyroid stimulating hormone receptor (TSHR) signaling pathway (AID 1259385; calls by dose curve; note: nearly all actives have a fitted effect of over 20% in size)
Summary of the method: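 TSHR-HEK293 cells were plated and held 18 h at 37C/5% CO2, then given compound plus Ro20-1724 and stimulated with TSH at 1.5 ng/mL final. After 30 min at room temperature, cAMP was detected with cAMP-d2/anti-cAMP-cryptate (1 h) by fluorescence.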

[18] = qHTS assay to identify small molecule phospholipidosis (PLD) inducers (AID 1259344; active = well fitted curve in the direction sought with a large enough effect; an effect the other way counts as inactive or inconclusive)
Summary of the method: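 After 4 h attachment on collagen I, HepG2 cells were dosed with compound alongside LipidTOX Red, kept 24 h at 37 C, fixed, and imaged for lamellar phospholipid pits.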
% is set by controls: 0 for no effect and ±100 for the full control effect.

Chain of Thyrotropin receptor (Homo sapiens) (P16473 whole entry, looked up): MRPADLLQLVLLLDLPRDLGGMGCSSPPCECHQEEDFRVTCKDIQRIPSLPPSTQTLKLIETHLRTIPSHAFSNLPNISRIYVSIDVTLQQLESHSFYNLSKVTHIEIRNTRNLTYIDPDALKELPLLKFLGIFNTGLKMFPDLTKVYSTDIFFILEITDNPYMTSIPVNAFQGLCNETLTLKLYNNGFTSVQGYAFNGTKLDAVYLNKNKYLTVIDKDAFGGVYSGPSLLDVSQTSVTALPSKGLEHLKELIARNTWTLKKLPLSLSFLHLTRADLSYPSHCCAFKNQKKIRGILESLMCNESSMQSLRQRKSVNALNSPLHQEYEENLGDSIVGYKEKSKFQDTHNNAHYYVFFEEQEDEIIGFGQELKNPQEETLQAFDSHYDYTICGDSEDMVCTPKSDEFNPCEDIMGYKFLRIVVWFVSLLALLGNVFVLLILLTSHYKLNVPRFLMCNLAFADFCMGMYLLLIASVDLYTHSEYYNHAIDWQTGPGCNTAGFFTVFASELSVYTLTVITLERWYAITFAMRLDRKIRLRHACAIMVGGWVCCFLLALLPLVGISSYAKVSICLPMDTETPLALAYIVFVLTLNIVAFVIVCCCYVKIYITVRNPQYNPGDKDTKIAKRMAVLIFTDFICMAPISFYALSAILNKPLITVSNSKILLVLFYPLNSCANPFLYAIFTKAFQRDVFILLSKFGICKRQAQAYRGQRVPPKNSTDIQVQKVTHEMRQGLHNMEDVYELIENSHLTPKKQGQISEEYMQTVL
Chain of Estrogen receptor (Homo sapiens) (P03372 whole entry, looked up): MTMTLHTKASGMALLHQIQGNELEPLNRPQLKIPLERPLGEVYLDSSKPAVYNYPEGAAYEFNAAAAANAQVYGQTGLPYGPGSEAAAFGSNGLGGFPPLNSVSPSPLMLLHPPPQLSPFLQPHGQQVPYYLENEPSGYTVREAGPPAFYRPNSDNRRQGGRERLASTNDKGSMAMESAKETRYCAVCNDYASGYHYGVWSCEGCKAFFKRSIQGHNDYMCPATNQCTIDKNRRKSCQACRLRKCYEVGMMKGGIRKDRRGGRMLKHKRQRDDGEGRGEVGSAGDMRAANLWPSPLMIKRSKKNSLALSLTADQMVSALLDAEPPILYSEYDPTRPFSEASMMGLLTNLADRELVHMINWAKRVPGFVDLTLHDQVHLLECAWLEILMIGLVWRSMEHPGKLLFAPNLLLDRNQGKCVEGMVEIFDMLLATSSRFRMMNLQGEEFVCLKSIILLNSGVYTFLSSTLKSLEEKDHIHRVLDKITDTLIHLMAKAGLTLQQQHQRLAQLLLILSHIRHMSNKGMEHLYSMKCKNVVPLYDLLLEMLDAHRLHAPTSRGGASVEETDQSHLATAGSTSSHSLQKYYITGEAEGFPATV
Chain of Estrogen receptor beta (Homo sapiens) (Q92731 whole entry, looked up): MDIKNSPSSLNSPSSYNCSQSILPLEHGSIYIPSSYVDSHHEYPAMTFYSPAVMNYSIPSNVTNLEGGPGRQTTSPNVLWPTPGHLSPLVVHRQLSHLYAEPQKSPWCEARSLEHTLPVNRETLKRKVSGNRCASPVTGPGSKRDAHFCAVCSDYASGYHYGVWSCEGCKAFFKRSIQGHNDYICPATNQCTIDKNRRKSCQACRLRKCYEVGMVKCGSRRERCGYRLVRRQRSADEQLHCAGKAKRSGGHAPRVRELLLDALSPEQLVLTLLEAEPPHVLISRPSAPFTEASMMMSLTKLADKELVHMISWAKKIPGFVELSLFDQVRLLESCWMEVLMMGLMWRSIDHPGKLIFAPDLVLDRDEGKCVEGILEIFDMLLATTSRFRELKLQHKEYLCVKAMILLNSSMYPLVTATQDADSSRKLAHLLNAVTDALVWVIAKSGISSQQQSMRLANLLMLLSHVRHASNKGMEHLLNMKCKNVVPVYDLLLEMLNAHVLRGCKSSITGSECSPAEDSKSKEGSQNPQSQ

CC(C)CCCCOC(=O)c1ccccc1C(=O)OCCCCC(C)C
inactive: Potency [1] | outcome [2] | Potency [3] | outcome [4] | Potency [5] | Potency [6] | outcome [7] | Potency [8] | Potency [9] | outcome [10] | Potency [11] | Potency [12] | outcome [13]

BrCCCCCBr
inactive: Potency [1] | outcome [2] | Potency [14] | Potency [3] | outcome [4] | Potency [5] | outcome [7] | Potency [9] | outcome [10] | Potency [11] | Potency [12] | outcome [15] | outcome [16] | outcome [17]

O=P(O)(O)OP(=O)(O)O
inactive: Potency [1] | outcome [2] | outcome [18] | Potency [3] | outcome [4] | Potency [5] | Potency [6] | outcome [7] | Potency [8] | Potency [9] | outcome [10] | Potency [11] | Potency [12] | outcome [13] | outcome [16]

CCOCCOCCOCC
inactive: Potency [1] | outcome [2] | Potency [3] | outcome [4] | Potency [5] | Potency [6] | outcome [7] | Potency [8] | Potency [9] | outcome [10] | Potency [11] | Potency [12] | outcome [13]

N[C@@H](CCC(=O)N[C@@H](CS)C(=O)NCC(=O)O)C(=O)O
inactive: activity change, negative = cytotoxicity [1] -2.09% [at 19 µM] | viability change, negative = cytotoxic [2] 1.98% [at 19 µM] | outcome [18] | activity change, negative = inhibition [3] -2.25% [at 19 µM] | activity change, negative = cytotoxicity [4] 2.26% [at 19 µM] | viability change, negative = cytotoxic [5] -6.52% [at 19 µM] | viability change, negative = cytotoxic [6] 0.577% [at 19 µM] | activity change [7] -0.793% [at 18.9 µM] | activity change, negative = inhibition [8] 20% [at 19 µM] | activity change, negative = cytotoxicity [12] 8.98% [at 19 µM] | activity change, negative = cytotoxicity [13] 1.29% [at 19 µM] | cAMP activity change [16] 2.89% [at 18.9 µM] | activity change, negative = inhibition [17] 6.72% [at 19 µM]

CCCCCCCCCCCCCC
inactive: Potency [1] | outcome [2] | Potency [3] | outcome [4] | Potency [5] | Potency [6] | outcome [7] | Potency [8] | Potency [9] | outcome [10] | Potency [11] | Potency [12] | outcome [13] | outcome [16] | outcome [17]

O=Cc1ccc(Cl)c(Cl)c1
inactive: Potency [1] | outcome [2] | Potency [3] | outcome [4] | Potency [5] | Potency [6] | outcome [7] | Potency [8] | Potency [9] | outcome [10] | Potency [11] | Potency [12] | outcome [13] | outcome [16] | outcome [17]

Cc1cc(NC(=O)C2=C(O)c3ccccc3S(=O)(=O)N2C)no1
inactive: Potency [1] | outcome [2] | outcome [18] | Potency [3] | outcome [4] | Potency [5] | outcome [7] | Potency [8] | Potency [12] | outcome [13] | outcome [16] | outcome [17]

O=C(NCC(O)CO)c1c(I)c(C(=O)NCC(O)CO)c(I)c(N(CCO)C(=O)CO)c1I (stereo unspecified)
inactive: Potency [1] | outcome [2] | outcome [18] | Potency [3] | outcome [4] | Potency [5] | Potency [6] | outcome [7] | Potency [8] | Potency [9] | outcome [10] | Potency [11] | Potency [12] | outcome [13] | outcome [16] | outcome [17]

CC(C)C[C@H](NC(=O)CNC(=O)[C@H](Cc1ccc(O)cc1)NC(=O)[C@H](CO)NC(=O)[C@H](Cc1c[nH]c2ccccc12)NC(=O)[C@H](Cc1cnc[nH]1)NC(=O)[C@@H]1CCC(=O)N1)C(=O)N[C@@H](CCCN=C(N)N)C(=O)N1CCC[C@H]1C(=O)NCC(N)=O (stereo in doubt)
inactive: Potency [1] | outcome [2] | outcome [18] | Potency [3] | outcome [4] | Potency [5] | Potency [6] | outcome [7] | Potency [8] | Potency [9] | outcome [10] | Potency [11]

Nc1nnc(-c2cccc(Cl)c2Cl)c(N)n1
inactive: Potency [1] | outcome [2] | outcome [18] | Potency [3] | outcome [4] | Potency [5] | Potency [6] | outcome [7] | Potency [8] | Potency [9] | outcome [10] | Potency [11] | Potency [12] | outcome [13] | outcome [16] | outcome [17]

CCCC(=O)C(C)=O
inactive: Potency [1] | outcome [2] | Potency [14] | Potency [3] | outcome [4] | Potency [5] | outcome [7] | Potency [8] | Potency [9] | outcome [10] | Potency [12] | outcome [13] | outcome [15] | outcome [16] | outcome [17]

O=C(NCCN1CCOCC1)c1ccc(Cl)cc1
inactive: Potency [1] | outcome [2] | outcome [18] | Potency [3] | outcome [4] | Potency [5] | Potency [6] | outcome [7] | Potency [8] | Potency [9] | outcome [10] | Potency [11] | Potency [12] | outcome [13] | outcome [16] | outcome [17]

CCC(C=O)CC
inactive: Potency [1] | outcome [2] | Potency [3] | outcome [4] | Potency [6] | outcome [7] | Potency [8] | Potency [9] | outcome [10] | Potency [11] | Potency [12] | outcome [13] | outcome [16] | outcome [17]

Brc1ccc(-c2ccccc2)cc1
inactive: Potency [1] | outcome [2] | Potency [3] | outcome [4] | Potency [5] | Potency [6] | outcome [7] | Potency [11] | Potency [12] | outcome [16]

OC[C@H](Cc1cccc(O)c1)[C@H](CO)Cc1cccc(O)c1
inactive: Potency [1] | outcome [2] | Potency [3] | outcome [4] | Potency [5] | outcome [7]
active: Potency [8] 62.6 µM

CC(C)(C)c1cc(CCC(=O)NN)cc(C(C)(C)C)c1O
inactive: Potency [1] | outcome [2] | Potency [3] | outcome [4] | Potency [5] | Potency [6] | outcome [7] | Potency [8] | outcome [13] | outcome [16] | outcome [17]

CC(C)CC(C)CC(C)CC(C)COC(=O)c1ccccc1C(=O)OCC(C)CC(C)CC(C)CC(C)C (stereo unspecified)
inactive: Potency [1] | outcome [2] | Potency [3] | outcome [4] | Potency [5] | Potency [6] | outcome [7] | Potency [11] | Potency [12] | outcome [13] | outcome [16] | outcome [17]

CCc1ccc(C=O)cc1
inactive: Potency [1] | outcome [2] | Potency [3] | outcome [4] | Potency [5] | outcome [7] | Potency [8] | Potency [11] | Potency [12] | outcome [13] | outcome [16] | outcome [17]
